Measurements from article PMC12820563, “FoxP3 forms a head-to-head dimer in vivo and stabilizes its multimerization on adjacent microsatellites”.
The full ranking holds about 16,000 sequences; the median of “rpm ratio (pull-down/input)” is about 0.5, and the highest 2% start at about 5.5. This is one part of a sample in which the highest values are shown more often than they occur.

biological target: T1, MBP-FoxP3dN (Mus musculus, UniProt Q99JB6 188-423); experiment: PD-seq (MBP pull-down with sequencing); 20 mM Tris-HCl pH 7.5, 100 mM NaCl, 1.5 mM MgCl2, 0.4 uM protein, 0.1 uM dsDNA library, 30 min, room temperature, amylose pull-down; high values mean tight binding; details: protein: recombinant; tags: His6-MBP; chain copies: 2; dsDNA, one strand shown
T1 sequence: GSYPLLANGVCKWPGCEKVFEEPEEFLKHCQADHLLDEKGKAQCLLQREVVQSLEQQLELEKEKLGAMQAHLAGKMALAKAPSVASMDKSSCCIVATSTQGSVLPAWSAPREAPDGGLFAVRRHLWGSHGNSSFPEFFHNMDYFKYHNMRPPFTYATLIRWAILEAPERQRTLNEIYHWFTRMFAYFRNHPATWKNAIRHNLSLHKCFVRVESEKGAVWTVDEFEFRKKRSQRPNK
Summary of the method: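 In Tris pH 7.5 buffer with NaCl and MgCl2, 0.4 µM His6-MBP-tagged mouse FoxP3 or FoxP1 fragment lacking the N-terminus, from E. coli, met 0.1 µM Klenow-filled double-stranded degenerate DNA library for 30 min at room temperature. Three washes on amylose resin followed capture of the complexes, then proteinase K release of DNA, PCR barcoding and Illumina sequencing. Binding is taken as pooled-replicate reads-per-million enrichment of pull-down relative to input.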

Sequence	binding signal
GATGATTGTTCTCCCAGCTGATGAATTCGCAGCTTCGAGTAAACAAATTTTCCTAATCTTTCTGTTCAAGCGCCATCTAC	0.653 RPM ratio (pull-down/input)
GATGATTGTTCTCCCAGCTGATGAATTCGTAGCATCGAGTAAACAAATTTTCCTAATCTTTCTGTTCAAGCGCCATCTAC	1.31 RPM ratio (pull-down/input)
GATGATTGTTCTCCCAGCTGATGAATTGCGCCACTCGAGTAAACAAATTTTCCTAATCTTTCTGTTCAAGCGCCATCTAC	7.19 RPM ratio (pull-down/input)
GATGATTGTTCTCCCAGCTGATGAATTTACTTTCTCGAGTAAACAAATTTTCCTAATCTTTCTGTTCAAGCGCCATCTAC	1.32 RPM ratio (pull-down/input)
GATGATTGTTCTCCCAGCTGATGAATTGTACTACTCGAGTAAACAAATTTTCCTAATCTTTCTGTTCAAGCGCCATCTAC	0.546 RPM ratio (pull-down/input)
GATGATTGTTCTCCCAGCTGATGAATTGTTGTCCTCGAGTAAACAAATTTTCCTAATCTTTCTGTTCAAGCGCCATCTAC	5.63 RPM ratio (pull-down/input)
GATGATTGTTCTCCCAGCTGATGAATTTGGCATCTCGAGTAAACAAATTTTCCTAATCTTTCTGTTCAAGCGCCATCTAC	6.36 RPM ratio (pull-down/input)
GATGATTGTTCTCCCAGCTGATGAATTCTAAACTTCGAGTAAACAAATTTTCCTAATCTTTCTGTTCAAGCGCCATCTAC	0.381 RPM ratio (pull-down/input)
GATGATTGTTCTCCCAGCTGATGAATTCAGTAGATCGAGTAAACAAATTTTCCTAATCTTTCTGTTCAAGCGCCATCTAC	0.408 RPM ratio (pull-down/input)
GATGATTGTTCTCCCAGCTGATGAATTCTTTTGATCGAGTAAACAAATTTTCCTAATCTTTCTGTTCAAGCGCCATCTAC	0.285 RPM ratio (pull-down/input)
GATGATTGTTCTCCCAGCTGATGAATTTCTTTATTCGAGTAAACAAATTTTCCTAATCTTTCTGTTCAAGCGCCATCTAC	1.53 RPM ratio (pull-down/input)
GATGATTGTTCTCCCAGCTGATGAATTATTTCTGTCGAGTAAACAAATTTTCCTAATCTTTCTGTTCAAGCGCCATCTAC	0.335 RPM ratio (pull-down/input)
GATGATTGTTCTCCCAGCTGATGAATTCAAACATTCGAGTAAACAAATTTTCCTAATCTTTCTGTTCAAGCGCCATCTAC	1.12 RPM ratio (pull-down/input)
GATGATTGTTCTCCCAGCTGATGAATTTGATTGGTCGAGTAAACAAATTTTCCTAATCTTTCTGTTCAAGCGCCATCTAC	5.03 RPM ratio (pull-down/input)
GATGATTGTTCTCCCAGCTGATGAATTGGCATTTTCGAGTAAACAAATTTTCCTAATCTTTCTGTTCAAGCGCCATCTAC	3.38 RPM ratio (pull-down/input)
GATGATTGTTCTCCCAGCTGATGAATTATAAAGATCGAGTAAACAAATTTTCCTAATCTTTCTGTTCAAGCGCCATCTAC	0.233 RPM ratio (pull-down/input)
GATGATTGTTCTCCCAGCTGATGAATTCGTCGTCTCGAGTAAACAAATTTTCCTAATCTTTCTGTTCAAGCGCCATCTAC	1.31 RPM ratio (pull-down/input)
GATGATTGTTCTCCCAGCTGATGAATTGTTTGATTCGAGTAAACAAATTTTCCTAATCTTTCTGTTCAAGCGCCATCTAC	2.06 RPM ratio (pull-down/input)
GATGATTGTTCTCCCAGCTGATGAATTAACTTAGTCGAGTAAACAAATTTTCCTAATCTTTCTGTTCAAGCGCCATCTAC	0.295 RPM ratio (pull-down/input)
GATGATTGTTCTCCCAGCTGATGAATTAGTTGTCTCGAGTAAACAAATTTTCCTAATCTTTCTGTTCAAGCGCCATCTAC	5.87 RPM ratio (pull-down/input)
GATGATTGTTCTCCCAGCTGATGAATTAGCACTTTCGAGTAAACAAATTTTCCTAATCTTTCTGTTCAAGCGCCATCTAC	0.435 RPM ratio (pull-down/input)

Sequence	binding signal
GATGATTGTTCTCCCAGCTGATGAATTTTTCGCCTCGAGTAAACAAATTTTCCTAATCTTTCTGTTCAAGCGCCATCTAC	0.467 RPM ratio (pull-down/input)
GATGATTGTTCTCCCAGCTGATGAATTGGTTTGGTCGAGTAAACAAATTTTCCTAATCTTTCTGTTCAAGCGCCATCTAC	3.6 RPM ratio (pull-down/input)
GATGATTGTTCTCCCAGCTGATGAATTGGAGTACTCGAGTAAACAAATTTTCCTAATCTTTCTGTTCAAGCGCCATCTAC	0.523 RPM ratio (pull-down/input)
GATGATTGTTCTCCCAGCTGATGAATTGGACGACTCGAGTAAACAAATTTTCCTAATCTTTCTGTTCAAGCGCCATCTAC	0.259 RPM ratio (pull-down/input)
GATGATTGTTCTCCCAGCTGATGAATTTTTCGCATCGAGTAAACAAATTTTCCTAATCTTTCTGTTCAAGCGCCATCTAC	0.898 RPM ratio (pull-down/input)
GATGATTGTTCTCCCAGCTGATGAATTCTTTTTATCGAGTAAACAAATTTTCCTAATCTTTCTGTTCAAGCGCCATCTAC	0.332 RPM ratio (pull-down/input)
GATGATTGTTCTCCCAGCTGATGAATTGTTTGGGTCGAGTAAACAAATTTTCCTAATCTTTCTGTTCAAGCGCCATCTAC	4.43 RPM ratio (pull-down/input)
GATGATTGTTCTCCCAGCTGATGAATTTATTCTTTCGAGTAAACAAATTTTCCTAATCTTTCTGTTCAAGCGCCATCTAC	0.542 RPM ratio (pull-down/input)
GATGATTGTTCTCCCAGCTGATGAATTCTATAGGTCGAGTAAACAAATTTTCCTAATCTTTCTGTTCAAGCGCCATCTAC	0.372 RPM ratio (pull-down/input)
GATGATTGTTCTCCCAGCTGATGAATTGCATTGTTCGAGTAAACAAATTTTCCTAATCTTTCTGTTCAAGCGCCATCTAC	4.05 RPM ratio (pull-down/input)
GATGATTGTTCTCCCAGCTGATGAATTATGAATTTCGAGTAAACAAATTTTCCTAATCTTTCTGTTCAAGCGCCATCTAC	1.57 RPM ratio (pull-down/input)
GATGATTGTTCTCCCAGCTGATGAATTGTGGACCTCGAGTAAACAAATTTTCCTAATCTTTCTGTTCAAGCGCCATCTAC	0.571 RPM ratio (pull-down/input)
GATGATTGTTCTCCCAGCTGATGAATTTGTTTATTCGAGTAAACAAATTTTCCTAATCTTTCTGTTCAAGCGCCATCTAC	7.73 RPM ratio (pull-down/input)
GATGATTGTTCTCCCAGCTGATGAATTTATTATTTCGAGTAAACAAATTTTCCTAATCTTTCTGTTCAAGCGCCATCTAC	5.57 RPM ratio (pull-down/input)
GATGATTGTTCTCCCAGCTGATGAATTGCGGGGGTCGAGTAAACAAATTTTCCTAATCTTTCTGTTCAAGCGCCATCTAC	0.984 RPM ratio (pull-down/input)
GATGATTGTTCTCCCAGCTGATGAATTCGCGGAGTCGAGTAAACAAATTTTCCTAATCTTTCTGTTCAAGCGCCATCTAC	0.23 RPM ratio (pull-down/input)
GATGATTGTTCTCCCAGCTGATGAATTTCTGTCTTCGAGTAAACAAATTTTCCTAATCTTTCTGTTCAAGCGCCATCTAC	0.368 RPM ratio (pull-down/input)
GATGATTGTTCTCCCAGCTGATGAATTATATTTGTCGAGTAAACAAATTTTCCTAATCTTTCTGTTCAAGCGCCATCTAC	5.66 RPM ratio (pull-down/input)
GATGATTGTTCTCCCAGCTGATGAATTCAATTGGTCGAGTAAACAAATTTTCCTAATCTTTCTGTTCAAGCGCCATCTAC	2.04 RPM ratio (pull-down/input)
GATGATTGTTCTCCCAGCTGATGAATTGGAGCTGTCGAGTAAACAAATTTTCCTAATCTTTCTGTTCAAGCGCCATCTAC	0.312 RPM ratio (pull-down/input)
GATGATTGTTCTCCCAGCTGATGAATTATTTGTTTCGAGTAAACAAATTTTCCTAATCTTTCTGTTCAAGCGCCATCTAC	4.2 RPM ratio (pull-down/input)

Sequence	binding signal
GATGATTGTTCTCCCAGCTGATGAATTTTGTCATTCGAGTAAACAAATTTTCCTAATCTTTCTGTTCAAGCGCCATCTAC	4.89 RPM ratio (pull-down/input)
GATGATTGTTCTCCCAGCTGATGAATTGGCGCATTCGAGTAAACAAATTTTCCTAATCTTTCTGTTCAAGCGCCATCTAC	6.97 RPM ratio (pull-down/input)
GATGATTGTTCTCCCAGCTGATGAATTGGGTGGTTCGAGTAAACAAATTTTCCTAATCTTTCTGTTCAAGCGCCATCTAC	0.736 RPM ratio (pull-down/input)
GATGATTGTTCTCCCAGCTGATGAATTTTGCGTGTCGAGTAAACAAATTTTCCTAATCTTTCTGTTCAAGCGCCATCTAC	5.56 RPM ratio (pull-down/input)
GATGATTGTTCTCCCAGCTGATGAATTCAGCGCCTCGAGTAAACAAATTTTCCTAATCTTTCTGTTCAAGCGCCATCTAC	1.17 RPM ratio (pull-down/input)
GATGATTGTTCTCCCAGCTGATGAATTAGCCACTTCGAGTAAACAAATTTTCCTAATCTTTCTGTTCAAGCGCCATCTAC	1.09 RPM ratio (pull-down/input)
GATGATTGTTCTCCCAGCTGATGAATTAACAATGTCGAGTAAACAAATTTTCCTAATCTTTCTGTTCAAGCGCCATCTAC	0.512 RPM ratio (pull-down/input)
GATGATTGTTCTCCCAGCTGATGAATTCTTGACCTCGAGTAAACAAATTTTCCTAATCTTTCTGTTCAAGCGCCATCTAC	0.216 RPM ratio (pull-down/input)
GATGATTGTTCTCCCAGCTGATGAATTGTGTCGTTCGAGTAAACAAATTTTCCTAATCTTTCTGTTCAAGCGCCATCTAC	2.73 RPM ratio (pull-down/input)
GATGATTGTTCTCCCAGCTGATGAATTCCTTAGCTCGAGTAAACAAATTTTCCTAATCTTTCTGTTCAAGCGCCATCTAC	0.222 RPM ratio (pull-down/input)
GATGATTGTTCTCCCAGCTGATGAATTATTCCTATCGAGTAAACAAATTTTCCTAATCTTTCTGTTCAAGCGCCATCTAC	0.365 RPM ratio (pull-down/input)
GATGATTGTTCTCCCAGCTGATGAATTGGGAATTTCGAGTAAACAAATTTTCCTAATCTTTCTGTTCAAGCGCCATCTAC	1.3 RPM ratio (pull-down/input)
GATGATTGTTCTCCCAGCTGATGAATTCTAATCATCGAGTAAACAAATTTTCCTAATCTTTCTGTTCAAGCGCCATCTAC	0.567 RPM ratio (pull-down/input)
GATGATTGTTCTCCCAGCTGATGAATTAGTTTACTCGAGTAAACAAATTTTCCTAATCTTTCTGTTCAAGCGCCATCTAC	5.83 RPM ratio (pull-down/input)
GATGATTGTTCTCCCAGCTGATGAATTATGTATGTCGAGTAAACAAATTTTCCTAATCTTTCTGTTCAAGCGCCATCTAC	4.99 RPM ratio (pull-down/input)
GATGATTGTTCTCCCAGCTGATGAATTTATTTTATCGAGTAAACAAATTTTCCTAATCTTTCTGTTCAAGCGCCATCTAC	3.67 RPM ratio (pull-down/input)
GATGATTGTTCTCCCAGCTGATGAATTTATTATATCGAGTAAACAAATTTTCCTAATCTTTCTGTTCAAGCGCCATCTAC	2.18 RPM ratio (pull-down/input)
GATGATTGTTCTCCCAGCTGATGAATTCGAGTTTTCGAGTAAACAAATTTTCCTAATCTTTCTGTTCAAGCGCCATCTAC	0.651 RPM ratio (pull-down/input)
GATGATTGTTCTCCCAGCTGATGAATTCGTTTGTTCGAGTAAACAAATTTTCCTAATCTTTCTGTTCAAGCGCCATCTAC	5.83 RPM ratio (pull-down/input)
GATGATTGTTCTCCCAGCTGATGAATTTTGTTCTTCGAGTAAACAAATTTTCCTAATCTTTCTGTTCAAGCGCCATCTAC	1.21 RPM ratio (pull-down/input)
GATGATTGTTCTCCCAGCTGATGAATTTGCTTGGTCGAGTAAACAAATTTTCCTAATCTTTCTGTTCAAGCGCCATCTAC	5.74 RPM ratio (pull-down/input)
